Source: paper PMC9574860, “Chemical Toolkit for PARK7: Potent, Selective, and High-Throughput” (Journal of Medicinal Chemistry, 2022)
Out of some 7,900 compounds screened, about 400 (5.1%) showed an effect of 50% or more. Shown is part of a subset that was picked to be rich in strong results.

Target: Parkinson's disease protein 7 (PARK7/DJ1) (human, UniProt Q99497)
Assay: primary screen, percent inhibition; read as competition with a fluorescent probe by fluorescence polarization; higher = more effect of the substance
Settings: 100 µM
Experimental: The screen was conducted using the conditions as described above in 1536-well plates (Corning 3724) with a reaction volume of 8 μL per well. The compound library containing 7887 covalent fragments was purchased at Enamine Ltd. and received as 100 mM DMSO stocks in 384 well LDV Echo plates (Labcyte LP-0200). Stock solutions of 0.26 μM PARK7 and 80 nM JYQ-107 were prepared. Using a Labcyte Echo550 acoustic dispenser, 8 nL of the DMSO stock solution of the library compounds was transferred from the source plates into the empty 1536-well screening plates to obtain a 100 μM final compound concentration. Next, PARK7 (6 μL, final concentration 0.2 μM) was dispensed using a Biotek MultiflowFX liquid dispenser and incubated for 2 h, followed by dispensing the probe JYQ-107 (2 μL, final concentration 20 nM). After 2 h incubation, the FP signal was recorded on a BMG Labtech PHERAstar plate reader (λex/em 480/520 nm). The relative loss of FP signal compared with reference controls was used to calculate the remaining enzyme activity.

Sequence of Parkinson's disease protein 7 (PARK7/DJ1) (Q99497 whole entry, looked up): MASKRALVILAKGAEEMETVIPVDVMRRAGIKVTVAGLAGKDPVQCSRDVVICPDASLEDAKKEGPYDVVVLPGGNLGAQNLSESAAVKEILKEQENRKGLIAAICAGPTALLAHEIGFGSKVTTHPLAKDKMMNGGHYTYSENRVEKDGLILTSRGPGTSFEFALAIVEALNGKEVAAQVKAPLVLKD

Structure (SMILES)	Inhibition % [%]
CCn1cc(C2NC(=O)C23CCOCC3)cn1 (stereo not drawn)	2.01
CNC(=O)c1ccc(NC(=O)CCl)cc1	16.6
Clc1ccc(Cl)c(OCC2CO2)c1 (stereo not drawn)	5.37
O=C(CCCl)Nc1ccc(Cl)cc1	9.16
Cc1cc(C(=O)CCl)c(C)n1CC(F)(F)F	1.46
O=C(O)C1CC(O)CN1C(=O)C=Cc1ccc(F)cc1 (stereo not drawn)	2.28
Cn1ccc(C(=O)CCl)c1	49
C=CC(=O)NC1CC(OCC)C12CCCCC2 (stereo not drawn)	4.59
CC1(C)OB(c2cccc(CN3CCCC3)c2)OC1(C)C.Cl	6.39
O=S(=O)(F)c1ccccc1O	9.92
Cc1ccc(Oc2ccc(Cl)cc2NC(=O)CCl)cc1	2.17
FC(F)(F)c1cccc(C2CO2)c1 (stereo not drawn)	2.09
CN(C)c1ccc(Cl)cc1NC(=O)CCl	1.39
N#Cc1ncccc1Cl	0.27
Cc1cc(C(=O)CCl)c(C)n1-c1ncn[nH]1	60
CNC(=O)n1ccnc1	75.1
O=C(CCl)N1CCOC(c2ccc(F)cc2)C1 (stereo not drawn)	95.3
O=S(=O)(F)c1ccc(Cn2cnc(Br)n2)cc1	12.6
COc1cc(NC(=O)OC(C)(C)C)ccc1B1OC(C)(C)C(C)(C)O1	14.5
Nc1cc2ccccc2nc1S	52
O=S(=O)(F)c1nc2ccccc2s1	12.9
NC(=O)c1cccnc1S	4.97
C=CC(=O)NC1(C)CCC(C)CC1 (stereo not drawn)	29.1
COc1cc(SC#N)ccc1O	15.4
O=C1CC(c2ccccc2)N1 (stereo not drawn)	7.05
Cc1cc(C(=O)CCl)c(F)cc1F	5.96

Structure (SMILES)	Inhibition % [%]
CN(C)C(=O)c1csc(C(=O)CCl)c1	67.8
O=C(CCl)Nc1nc2ccc([N+](=O)[O-])cc2s1	6.68
C=CC(=O)NCc1noc2c1CCCC2	4.47
CC1(C)CCC(OS(C)(=O)=O)CC1	16.9
N#Cc1ccnc(Cl)n1	3.95
O=c1[nH]c(-c2ccccc2)no1	34.7
COc1ccc(C(=O)CCl)c2c1C(=O)CO2	64.2
O=C(Nc1ccccc1F)N1CCC(C2OCCO2)CC1	5.67
O=C1CCC(CC(=O)Nc2cccc(S(=O)(=O)F)c2)CC1	98.3
CS(=O)(=O)c1cccc(NC(=O)CCl)c1	7.34
CC1(C)OB(c2cc(Cl)cc(Cl)c2)OC1(C)C	81
O=C1CCCN1CCCl	5.09
Cc1cc(C)cc(OC(=O)N2CCOCC2)c1	6.2
N#Cc1ncn(CC2CCCO2)n1 (stereo not drawn)	1.91
C=CC(=O)NCC1CC(C)OC(C)C1 (stereo not drawn)	11.1
O=C(CCl)Nc1cccc2ncccc12	40.3
N#Cc1ccn(-c2ccccc2)n1	6.25
O=S(=O)(F)c1ccc(S(=O)(=O)Nc2ccncc2)cc1	8.89
NC(=O)CN(C1CCCC1)S(=O)(=O)C=Cc1ccccc1	7.09
Cc1nn(C)c(Cl)c1C=CC(=O)N1CCC(N)C1.Cl (stereo not drawn)	17.1
C=CC(=O)N(C)CC(=O)N1CCOCC1	16.7
N#Cc1ncccc1N1CCc2ccccc2C1	26.9
O=C(CCl)Nc1ccc(Oc2ccccc2)cc1	84.2
O=S(=O)(F)c1cccc(S(=O)(=O)Nc2ncccn2)c1	16.8
N#Cc1ccc2cc[nH]c2n1	68.4
C=CC(=O)N1CCC(c2ccc(C)nc2)CC1	4.08

Structure (SMILES)	Inhibition % [%]
COc1ccccc1CNC(=O)CCl	28
C=CC(=O)NC1CCCCNC1=O (stereo not drawn)	3.54
Cn1cc(C(=O)CCl)cc1C(N)=O	0.329
COC(=O)c1ccc(NC(=O)CCl)cc1	60.9
O=C(CCl)Nc1ccc2[nH]c(=O)[nH]c2c1	34.3
CCc1nccn1S(=O)(=O)c1cc(Cl)c(C)cc1OC	4.53
C=CC(=O)N(C)C1CCN(c2ncnc3ccccc23)CC1	16.8
N#Cc1cc(N)c2ccccc2n1	10.9
C=CC(=O)NCc1cccnc1N1CCOCC1	4.99
NS(=O)(=O)c1cccc(NC(=O)CCl)c1	14.7
NC(=O)Nc1ccc(S(=O)(=O)F)cc1	18.9
Cc1csc(C(C#N)=Cc2cccc3c2OCCCO3)n1	1.3
COc1ccc(NC(=O)CCl)cc1	55.2
O=C(CCl)Nc1ccccc1Oc1ccccc1	6.38
Cc1csc(C(C#N)=Cc2cnn(C)c2)n1	11.9
O=c1onc(-c2cnccn2)n1Cc1cccc(F)c1	-2.87
C=CC(=O)N1CCC2COCC2C1 (stereo not drawn)	6.41
CC(=O)NCc1ccc(C(=O)CCl)cc1	77.1
C=CC(=O)Nc1cc(F)ccc1C	3.57
O=C(C1CCOCC1)N1CCOC(CS(=O)(=O)F)C1 (stereo not drawn)	13.3
COCC1CN(C(=O)c2c[nH]c(C#N)c2)CC(C)(C)O1 (stereo not drawn)	10.6
N#CCc1ccc(NC(=O)CCl)cc1	88.8
C=CC(=O)N1CCOc2ccc(F)cc2C1	11.2
O=c1[nH]c(S)nc2[nH]ncc12	4.43
Cc1ccc(-c2nnc(SC3CC(C)OC3=O)o2)cc1 (stereo not drawn)	7.51
O=c1[nH]c(-c2ccc(S(=O)(=O)F)cc2)nc2sc3c(c12)CCC3	15.9
